# Data taken from PubChem BioAssay (NCATS).
# Results filed as inconclusive are left out. Where a call stands in place of a potency, no number is given. Active and inactive are the calls of the source. The call rests on the fitted dose curve. Numbered stars: 1 amine (or outer) side, 2 acyl side, 3 side chain; on linkers, the order of the positions; unused ones are H or OH. Bridge positions count the residues as written; N and C are the ends. Square brackets hold non-standard residues; d marks the D form. Peptide text beside a SMILES is read from it. I, II: the chains in the order shown. Actinocin(9to1) = Cc1c2oc3c(C)ccc(C(=O)[*:1])c3nc-2c(C(=O)[*:2])c(N)c1=O; NMeV = CN[C@H](C(=O)O)C(C)C; Sar = CNCC(=O)O
# Assay: qHTS assay for small molecule disruptors of the mitochondrial membrane potential - 1 hr assay (AID 651754); further: nearly all actives have a fitted effect of over 35% in size
# Conditions: series mostly up to 92.2 µM
# Description: National Center for Advancing Translational Sciences [NCATS]
# NIH Chemical Genomics Center [NCGC]
# National Institutes of Environmental Health Sciences [NIEHS]
# National Toxicology Program [NTP]
# Mitochondrial membrane potential (MMP), one of the parameters for mitochondrial function, is generated by mitochondrial electron transport chain that creates an electrochemical gradient by a series of redox reactions. This gradient drives the synthesis of ATP, a crucial molecule for various cellular processes. Measuring MMP in living cells is commonly used to assess the effect of chemicals on mitochondrial function. […] The dye accumulates in the mitochondria of healthy cells as aggregates, with red fluorescence. The mitochondrial potential collapses and the dye can no longer accumulate in the mitochondria and remains in the cytoplasm in monomers, with green fluorescence.
# 2,000 HepG2 cells in 5 uL/well were dispensed into black, clear-bottom 1536-well plates using a Multidrop Combi (Thermo Scientific) dispenser. The assay plates were incubated overnight at 37C to allow cells to attach to the wells, followed by the transfer of 23 nL compound or DMSO vehicle by a pin tool (Kalypsys). The plates were incubated for 1 hr at 37C and 5% CO2, followed by the addition of 5 uL of 2X Mito-MPS dye (BD Biosciences) into each well using Flying Reagent Dispenser (Aurora Discovery) and then following 30 min incubation at 37C. Fluorescence intensity (490nm excitation and 535nm emission for monomers; and 540nm excitation and 590nm emissions for aggregates) was measured using an Envision plate reader.
# Potency means the concentration at half of the fitted maximal effect.
row,Structure (SMILES),Potency
1,CC(O)C(=O)O (stereo not given),inactive
2,COc1cccc2c1C(=O)c1c(O)c3c(c(O)c1C2=O)C[C@@](O)(C(=O)CO)C[C@@H]3O[C@H]1C[C@H](N)[C@H](O)[C@H](C)O1,2.66 µM (active)
3,CC(=O)Oc1ccc(C(c2ccc(OC(C)=O)cc2)c2ccccn2)cc1,inactive
4,CCCCCCc1ccc(O)cc1O,37.6 µM (active)
5,Oc1ccc(O)cc1,inactive
6,CC(=O)O[C@]1(C(C)=O)CC[C@H]2[C@@H]3C[C@H](C)C4=CC(=O)CC[C@]4(C)[C@H]3CC[C@@]21C,inactive
7,Oc1c(Cl)cc(Cl)cc1Sc1cc(Cl)cc(Cl)c1O,10.6 µM (active)
8,"Cc1c2oc3c(C)ccc(C(=O)N[C@@H]4C(=O)N[C@H](C(C)C)C(=O)N5CCC[C@H]5C(=O)N(C)CC(=O)N(C)[C@@H](C(C)C)C(=O)O[C@@H]4C)c3nc-2c(C(=O)N[C@@H]2C(=O)N[C@H](C(C)C)C(=O)N3CCC[C@H]3C(=O)N(C)CC(=O)N(C)[C@@H](C(C)C)C(=O)O[C@@H]2C)c(N)c1=O (I: T[dV]P[Sar][NMeV] / II: T[dV]P[Sar][NMeV]; ester I:1-I:C, II:1-II:C; linker I:N-II:N via Actinocin(9to1))",inactive
9,COC1=CC(=O)C[C@@H](C)[C@]12Oc1c(Cl)c(OC)cc(OC)c1C2=O,inactive
10,COc1cccc2c1C(=O)c1c(O)c3c(c(O)c1C2=O)C[C@@](O)(C(C)=O)C[C@@H]3O[C@H]1C[C@H](N)[C@H](O)[C@H](C)O1,6.68 µM (active)
